Data as given in PubChem BioAssay AID1159580 (chemical genetic matrix, 2015).
The campaign covered roughly 5,500 compounds. About 2,000 (36%) were called active. About 18% were inconclusive and are not listed. Rule as the data show it: active = normalized growth mostly below about 0.91 (no sharp cut-off); inconclusive = no clear call, values can overlap the other calls; inactive = mostly above about 0.92. The list shows a part of the results.

Assay: chemical genetic growth profiling, strain panel (AID 1159580);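 also: tested at 20 µM; growth read once vehicle control cultures reached saturation at 30 °C; 1 = growth at the plate median or of vehicle wells; lower values mean less growth of the strain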
Details: growth OD

Measured: normalized growth

CCCOc1ccc2nc(NC(=O)OC)[nH]c2c1
active: S. cerevisiae deletion strains, locus YML124C, strain tub3, active compounds read low 0.88 | S. cerevisiae deletion strains, locus YNL153C, strain GIM3, active compounds read low 0.438 | S. cerevisiae deletion strains, locus YPL241C, strain CIN2, active compounds read low 0.606
inactive: S. cerevisiae deletion strains, locus YJR075W, strain HOC1, active compounds read low 0.992 | S. cerevisiae deletion strains, locus YKL009W, strain mrt4, active compounds read low 0.99 | S. cerevisiae deletion strains, locus YKL068W, active compounds read low 0.995 | S. cerevisiae deletion strains, locus YKL085W, strain MDH1 (second series), active compounds read low 0.995 | S. cerevisiae deletion strains, locus YKL085W, strain MDH1, active compounds read low 0.995 | S. cerevisiae deletion strains, locus YKL160W, strain elf1, active compounds read low 1.02 | S. cerevisiae deletion strains, locus YKL190W, strain CNB1, active compounds read low 1.02 | S. cerevisiae deletion strains, locus YKR001C, strain vps1, active compounds read low 0.96 | S. cerevisiae deletion strains, locus YKR026C, strain gcn3, active compounds read low 1.02 | S. cerevisiae deletion strains, locus YKR091W, strain srl3, active compounds read low 1.01 | S. cerevisiae deletion strains, locus YLL001W, strain dnm1, active compounds read low 1.01 | S. cerevisiae deletion strains, locus YLL026W, active compounds read low 1.01 | S. cerevisiae deletion strains, locus YLL041C, strain sdh2, active compounds read low 1.01 | S. cerevisiae deletion strains, locus YLR027C, strain aat2, active compounds read low 1.01 | S. cerevisiae deletion strains, locus YLR039C, strain RIC1, active compounds read low 0.833 | S. cerevisiae deletion strains, locus YLR058C, strain SHM2, active compounds read low 0.99 | S. cerevisiae deletion strains, locus YLR102C, strain apc9, active compounds read low 0.981 | S. cerevisiae deletion strains, locus YLR113W, strain HOG1, active compounds read low 1.03 | S. cerevisiae deletion strains, locus YLR221C, strain rsa3, active compounds read low 1.01 | S. cerevisiae deletion strains, locus YLR258W, strain gsy2, active compounds read low 1.01 | S. cerevisiae deletion strains, locus YLR262C, strain YPT6 (second series), active compounds read low 0.955 | S. cerevisiae deletion strains, locus YLR262C, strain YPT6, active compounds read low 0.849 | S. cerevisiae deletion strains, locus YLR268W, strain sec22, active compounds read low 0.971 | S. cerevisiae deletion strains, locus YLR320W, strain mms22, active compounds read low 1.04 | S. cerevisiae deletion strains, locus YLR330W, strain CHS5, active compounds read low 0.989 | S. cerevisiae deletion strains, locus YLR342W, strain FKS1 (second series), active compounds read low 0.973 | S. cerevisiae deletion strains, locus YLR342W, strain FKS1, active compounds read low 1.03 | S. cerevisiae deletion strains, locus YLR357W, strain rsc2, active compounds read low 1.02 | S. cerevisiae deletion strains, locus YLR370C, strain arc18, active compounds read low 1.02 | S. cerevisiae deletion strains, locus YLR371W, strain rom2, active compounds read low 0.983 | S. cerevisiae deletion strains, locus YLR384C, strain iki3, active compounds read low 1.01 | S. cerevisiae deletion strains, locus YLR418C, strain cdc73, active compounds read low 0.878 | S. cerevisiae deletion strains, locus YML016C, strain PPZ1, active compounds read low 0.983 | S. cerevisiae deletion strains, locus YML032C, strain rad52, active compounds read low 0.982 | S. cerevisiae deletion strains, locus YML120C, strain ndi1, active compounds read low 1.02 | S. cerevisiae deletion strains, locus YMR058W, strain fet3, active compounds read low 1.01 | S. cerevisiae deletion strains, locus YMR078C, strain ctf18, active compounds read low 0.979 | S. cerevisiae deletion strains, locus YMR125W, strain sto1, active compounds read low 1.02 | S. cerevisiae deletion strains, locus YMR129W, active compounds read low 1.02 | S. cerevisiae deletion strains, locus YMR205C, strain PFK2, active compounds read low 1.03 | S. cerevisiae deletion strains, locus YMR223W, strain ubp8, active compounds read low 0.96 | S. cerevisiae deletion strains, locus YMR231W, strain pep5, active compounds read low 1.01 | S. cerevisiae deletion strains, locus YMR263W, strain SAP30, active compounds read low 0.989 | S. cerevisiae deletion strains, locus YMR307W, strain GAS1, active compounds read low 0.844 | S. cerevisiae deletion strains, locus YNL067W, strain RPL9B, active compounds read low 1.01 | S. cerevisiae deletion strains, locus YNL071W, strain lat1, active compounds read low 1.02 | S. cerevisiae deletion strains, locus YNL128W, strain TEP1, active compounds read low 0.975 | S. cerevisiae deletion strains, locus YNL183C, strain NPR1, active compounds read low 1.01 | S. cerevisiae deletion strains, locus YNL209W, strain ssb2, active compounds read low 1.02 | S. cerevisiae deletion strains, locus YNL233W, strain BNI4, active compounds read low 1.01 | S. cerevisiae deletion strains, locus YNL248C, strain rpa49, active compounds read low 1.02 | S. cerevisiae deletion strains, locus YNL250W, strain rad50, active compounds read low 0.98 | S. cerevisiae deletion strains, locus YNL271C, strain bni1, active compounds read low 0.986 | S. cerevisiae deletion strains, locus YNL298W, strain CLA4, active compounds read low 0.965 | S. cerevisiae deletion strains, locus YNL307C, strain MCK1, active compounds read low 0.972 | S. cerevisiae deletion strains, locus YNL322C, strain KRE1 (second series), active compounds read low 1 | S. cerevisiae deletion strains, locus YNL322C, strain KRE1, active compounds read low 1 | S. cerevisiae deletion strains, locus YNR049C, strain mso1, active compounds read low 1.01 | S. cerevisiae deletion strains, locus YNR052C, strain pop2, active compounds read low 0.977 | S. cerevisiae deletion strains, locus YOL006C, strain TOP1, active compounds read low 0.983 | S. cerevisiae deletion strains, locus YOL012C, strain htz1 0.822 | S. cerevisiae deletion strains, locus YOL147C, strain pex11, active compounds read low 0.975 | S. cerevisiae deletion strains, locus YOR001W, strain rrp6, active compounds read low 1.02 | S. cerevisiae deletion strains, locus YOR061W, strain CKA2, active compounds read low 0.992 | S. cerevisiae deletion strains, locus YOR069W, strain VPS5, active compounds read low 0.993 | S. cerevisiae deletion strains, locus YOR070C, strain gyp1, active compounds read low 1.01 | S. cerevisiae deletion strains, locus YOR080W, strain dia2, active compounds read low 1.02 | S. cerevisiae deletion strains, locus YOR083W, strain WHI5, active compounds read low 1.02 | S. cerevisiae deletion strains, locus YOR106W, strain vam3, active compounds read low 0.999 | S. cerevisiae deletion strains, locus YOR136W, strain idh2, active compounds read low 0.995 | S. cerevisiae deletion strains, locus YOR144C, strain elg1, active compounds read low 0.988 | S. cerevisiae deletion strains, locus YOR184W, strain ser1, active compounds read low 0.957 | S. cerevisiae deletion strains, locus YOR231W, strain MKK1, active compounds read low 1.07 | S. cerevisiae deletion strains, locus YOR265W, strain rbl2, active compounds read low 1.01 | S. cerevisiae deletion strains, locus YOR270C, strain vph1, active compounds read low 1.02 | S. cerevisiae deletion strains, locus YOR290C, strain snf2, active compounds read low 1.01 | S. cerevisiae deletion strains, locus YOR316C, strain cot1, active compounds read low 0.983 | S. cerevisiae deletion strains, locus YPL051W, strain arl3, active compounds read low 1.01 | S. cerevisiae deletion strains, locus YPL078C, strain atp4, active compounds read low 1.02 | S. cerevisiae deletion strains, locus YPL106C, strain sse1, active compounds read low 1.02 | S. cerevisiae deletion strains, locus YPL240C, strain hsp82, active compounds read low 1.01 | S. cerevisiae deletion strains, locus YPL256C, strain CLN2, active compounds read low 1.02 | S. cerevisiae deletion strains, locus YPR119W, strain clb2, active compounds read low 0.987 | S. cerevisiae deletion strains, locus YPR141C, strain kar3, active compounds read low 0.993 | S. cerevisiae deletion strains, locus YPR163C, strain tif3, active compounds read low 0.982 | S. cerevisiae deletion strains, locus YPR167C, strain met16, active compounds read low 0.977 | S. cerevisiae deletion strains, strain wtn01, active compounds read low 0.967 | S. cerevisiae strains, strain wild type, active compounds read low 0.995
